Experimental findings from PubChem BioAssay are described below.

SMILES strings stand for the structures.

The test deals with Wnt5a (protein binding on small-molecule microarray). The test can be described thus: Wnt5a binders on small-molecule microarray, primary screen, biophysical, 635/667 nm fluorescence (AID 1142).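 Also: fluorescence read at 667 nm with signal to noise per printed feature.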 As to conditions: 635 nm fluorescence, higher = more signal.
Compound `CON=C(C)CCC(=O)OC[C@H]1O[C@H](C#Cc2ccccc2)C=C[C@@H]1Oc1ccc(C)cc1` came in with a composite z-score of 0.0488.
The figure for `CC(C)(C)N1C(=O)[C@H]2[C@H]3[C@H](O)[C@H](O)CC(=NOC[C@@H](O)COCc4ccco4)[C@@H]3CC[C@H]2C1=O` is 0.0983; for `CO[C@@H]1[C@H](O)CO[C@H]1C=Cc1ccccc1` it is -0.174.
The figure for `CCN1C(=O)[C@H]2[C@H]3[C@H](O)[C@H](O)CC(=NOCC[C@@H]4C=C[C@H](OC(C)=O)[C@@H](COC(C)=O)O4)[C@@H]3CC[C@H]2C1=O` is 0.0885.
The figure for `CO[C@@H](C1CCCCC1)[C@@H](C)[C@H](OCc1cccc(Br)c1)[C@@H](C)CO` is -0.098; for `CCOC(=O)CCN1C(=O)[C@H]2[C@H]3[C@H](O)[C@H](O)CC(=NOCC(C)C)[C@@H]3CC[C@H]2C1=O` it is 0.0707; for `CCOC(=O)CCN1C(=O)[C@H]2[C@H]3[C@H](O)[C@H](O)CC(=NO[C@@H]4O[C@H](CO)[C@@H](O)[C@H](O)[C@H]4O)[C@@H]3CC[C@H]2C1=O` it is 0.231.
Turning to `CO[C@H]1COC(=O)CC=C[C@@H](C)COC(=O)[C@H]2CCCN2C(=O)CC=C[C@H]1C`, the composite z-score was 0.203.
Take `CCOC(=O)[C@H](Cc1ccccc1)NC(=O)CCC1CC(OC(=O)NCc2cccc3ccccc23)CC2(CCCC(COC(=O)NCCc3ccccc3OC)O2)O1` (stereo partly specified): the composite z-score worked out at 0.201.
The figure for `Cc1ccc(S(=O)(=O)N[C@@H]2COC(=O)CC=C[C@@H](C)[C@H](NS(=O)(=O)c3ccc(C)cc3)COC(=O)[C@H](C)NC(=O)CC=C[C@H]2C)cc1` is -0.0175.
The same measure for `CCN1C(=O)[C@H]2[C@H]3[C@H](O)[C@H](O)CC(=NOCC=C(C)CCC=C(C)C)[C@@H]3CC[C@H]2C1=O`: 0.288.
